An excerpt weighted towards active compounds, which were near 19% of everything screened.
IL1B secr inh – qHTS for Inhibitors of Inflammasome Signaling: IL-1-beta AlphaLISA Primary Screen; THP-1 LPS/ATP IL-1B secretion, AlphaLISA, 16 h; hits give low values; activity change, % at 57.5 µM; hit rate 4.7% among 360,000; in the data active = activity change below about -50%; inconclusive = mostly about -30% to -49%
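Secreted IL-1B measured by AlphaLISA bead assay after 16 h compound exposure of THP-1 cells; compounds (final up to 57.5 uM) added 1 h before LPS (250 ng/mL) and ATP (1.25 mM) stimulation; lower signal means less secretion.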
HT1080 IDH1KD tx – qHTS for induction of synthetic lethality in tumor cells producing 2HG: qHTS for the HT-1080-IDH1KD cell line | hit rate 2% among 360,000 | HT-1080 IDH1 knockdown viability, ATP luminescence, 48 h | AID 686971, 2013 | Potency, µM (titrated, usually from 46.1 µM), for the others: at the top dose activity, negative = toxicity, usual class: cytotoxic;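 note: potency is the fitted concentration of half-maximal effect; 0% = DMSO wells and -100% = cell-free medium wells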
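% activity derives from luminescence (CellTiter-Glo), normalised to DMSO and no-cell wells. HT-1080-IDH1KD cells, 750/well, had 48 h compound exposure at 37 °C.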
DT40 TDP1 CPT – qHTS for Inhibitors of human tyrosyl-DNA phosphodiesterase 1 (TDP1): qHTS in cells in presence of CPT; chicken DT40 Tdp1-/-;hTDP1 cells + 20 nM CPT, ATP luminescence, 48 h; Potency, µM (series often up to 46.2 µM), for the others: at the top dose activity change, negative = growth inhibition, actives largely listed as inhibitors; hit rate 12% among 420,000; note: potency is the fitted concentration of half-maximal effect; nearly all actives have a fitted effect of over 55% in size
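Cell growth measured by CellTiter-Glo luminescence after a minimum 48 h, 37 C compound exposure with 20 nM CPT in Tdp1-knockout DT40 cells stably expressing hTDP1, seeded 400/well; qHTS titration format.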
DT40 TDP1 no CPT – qHTS for Inhibitors of human tyrosyl-DNA phosphodiesterase 1 (TDP1): qHTS in cells in absence of CPT; hit rate 15% among 420,000; AID 686978, 2013; DT40 Tdp1-/- hTDP1 cells, no CPT, ATP luminescence, 48 h; Potency, µM (top dose mostly 46.2 µM), for inactives: at the highest dose activity change, negative = growth inhibition, most hits filed as inhibitors; note: potency is the fitted concentration of half-maximal effect; nearly all actives have a fitted effect of over 55% in size
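Growth kinetics read by CellTiter-Glo luminescence after ≥48 hr at 37 °C. Cells: DT40 Tdp1-/- stably carrying human TDP1, 400 per well, compound exposure in the absence of CPT (DMSO vehicle).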
ELG1 repair inh – qHTS screen for small molecules that inhibit ELG1-dependent DNA repair in human embryonic kidney (HEK293T) cells expressing luciferase-tagged ELG1. AID 504467, 2011. HEK293T ELG1-luciferase reporter, luminescence, 16 h; DNA damage induced by 5-fluorouridine. Potency, µM (doses to about 46.1 µM), without a hit: at the highest dose activity change, negative = inhibition, actives largely listed as inhibitors. hit rate 2.3% among 330,000; note: potency is the fitted concentration of half-maximal effect; nearly all actives have a fitted effect of over 55% in size
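5-Fluorouridine DNA damage + compound/DMSO, 2,000 cells/well, 16 h, 37 °C/5% CO2. ONE-Glo, 30 min RT, luminescence. Readout = decrease in reporter signal.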
HT1080-NT tox – qHTS for induction of synthetic lethality in tumor cells producing 2HG: qHTS for the HT-1080-NT fibrosarcoma cell line; HT-1080-NT fibrosarcoma viability, CellTiter-Glo ATP luminescence, 48 h; Potency, µM (doses to about 46.1 µM), inactives show top-dose activity, negative = less viability, usual class: cytotoxic; hit rate 1.6% among 360,000; AID 686970, 2013;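 note: NT is the 2HG producing partner of a matched IDH1 knockdown line; potency is the fitted concentration of half-maximal effect; 0% = DMSO-treated cells and -100% = media-only wells without cells; nearly all actives have a fitted effect of over 55% in size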
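HT-1080-NT; 750 cells/well; 5% FBS RPMI; 48 h compound, 37 degrees C; CellTiter-Glo luminescence; curve fitting and curve-class assignment.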
* = called active by the depositor; [ ] = dose if it differs, or a comment. Unless noted, calls come from the whole dose curve; as a rule, active = well fitted curve in the direction sought with a large enough effect; inconclusive = small, poorly fitted or top-dose-only effect, or another doubt; inactive = no such curve, though single readings can be large; an effect the other way counts as inactive or inconclusive. Unless noted, % is set by controls: 0 for no effect and ±100 for the full control effect.

For COc1ccccc1/C=C\C(=O)NCC(=O)N/N=C(/C)c1cccc([N+](=O)[O-])c1 the results were IL1B secr inh 68, HT1080 IDH1KD tx inconclusive, DT40 TDP1 CPT inconclusive, DT40 TDP1 no CPT inconclusive, ELG1 repair inh -12% and HT1080-NT tox -29%.
Screening c1cnc2ccc(-c3ccc4ncccc4c3)cc2c1 returned IL1B secr inh inconclusive, HT1080 IDH1KD tx inconclusive, DT40 TDP1 CPT inconclusive, DT40 TDP1 no CPT 4.1µM*, ELG1 repair inh inconclusive and HT1080-NT tox -29%.
Screening COc1cccc(-c2cnc3c(NC(C)=O)cc(-c4ccc(OC)c(OC)c4)cn23)c1 returned IL1B secr inh inconclusive, HT1080 IDH1KD tx inconclusive, DT40 TDP1 CPT 10µM*, DT40 TDP1 no CPT 15µM* and HT1080-NT tox inconclusive.
Screening CCOc1ccc(C2c3c(-c4cc(C)ccc4O)n[nH]c3C(=O)N2Cc2cccnc2)cc1OCC (stereo unspecified) returned DT40 TDP1 CPT 1% and DT40 TDP1 no CPT -19%.
NC(=S)NN=C1c2cc(Cl)ccc2-c2c1cc(Cl)cc2[N+](=O)[O-] was read as IL1B secr inh 19, HT1080 IDH1KD tx 7%, DT40 TDP1 CPT inconclusive, DT40 TDP1 no CPT inconclusive and HT1080-NT tox 7%.
Screening CSCCC(C(=O)NCc1ccccc1)n1c(C2CCN(C(C)=O)CC2)nc2ccccc21 (stereo unspecified) returned IL1B secr inh -52*, HT1080 IDH1KD tx 17%, DT40 TDP1 CPT inconclusive, DT40 TDP1 no CPT inconclusive and HT1080-NT tox 13%.
Screening COc1ccc(OC)c(NC(=O)Cc2csc(NC(=O)Nc3ccccc3OC)n2)c1 returned IL1B secr inh 9, HT1080 IDH1KD tx -13%, DT40 TDP1 CPT inconclusive, DT40 TDP1 no CPT 21µM*, ELG1 repair inh inconclusive and HT1080-NT tox -4%.
For CC(=O)Nc1cccc(CCc2nc3ccccc3[nH]2)c1 the results were IL1B secr inh 16, HT1080 IDH1KD tx 2%, DT40 TDP1 CPT inconclusive, DT40 TDP1 no CPT 18µM*, ELG1 repair inh inconclusive and HT1080-NT tox 2%.
`COc1ccc(S(=O)(=O)N2CCSC2C)cc1C` (stereo unspecified) gave IL1B secr inh 3, HT1080 IDH1KD tx -9%, DT40 TDP1 CPT 0%, DT40 TDP1 no CPT -17%, ELG1 repair inh -14% and HT1080-NT tox -7%.
Cc1nc(N2CCCC2)c2c(C(=O)N3CCN(c4cc(Cl)ccc4C)CC3)c(C)oc2n1 was read as DT40 TDP1 CPT inconclusive and DT40 TDP1 no CPT 18µM*.
C=CCNC(=O)/C(C#N)=C\c1cc(Cl)c(OCC)c(OC)c1 was read as IL1B secr inh -91*, HT1080 IDH1KD tx inconclusive, DT40 TDP1 CPT inconclusive, DT40 TDP1 no CPT inconclusive, ELG1 repair inh -4% and HT1080-NT tox inconclusive.
COc1ccc(S(=O)(=O)N2CCN(C(=O)c3cc(-c4ccc(C)cc4)n[nH]3)CC2)cc1 was read as IL1B secr inh -83*, HT1080 IDH1KD tx -4%, DT40 TDP1 CPT 26µM*, DT40 TDP1 no CPT inconclusive, ELG1 repair inh 6% and HT1080-NT tox -11%.
CCS(=O)(=O)N1CCC(c2nc(-c3ccc(C)cc3)no2)CC1 was read as IL1B secr inh -8, HT1080 IDH1KD tx 4%, DT40 TDP1 CPT 29µM*, DT40 TDP1 no CPT 15µM*, ELG1 repair inh inconclusive and HT1080-NT tox 0%.
`CCOc1ccc(-n2c(SCC(=O)N3CCCC3)nc3c([nH]c4ccccc43)c2=O)cc1` gave DT40 TDP1 CPT -7% and DT40 TDP1 no CPT -5%.
For O=C(COc1ccc(/C=N/NC(=O)c2cc3ccccc3o2)cc1Cl)Nc1ccccc1 the results were IL1B secr inh -98*, HT1080 IDH1KD tx inconclusive, DT40 TDP1 CPT 5.2µM*, DT40 TDP1 no CPT 6.5µM*, ELG1 repair inh inconclusive and HT1080-NT tox inconclusive.
`CCOc1ccc(-c2cc(C(=O)NCC3CCCO3)c3ccccc3n2)cc1` (stereo unspecified) gave IL1B secr inh -23, HT1080 IDH1KD tx 12%, DT40 TDP1 CPT 16µM*, DT40 TDP1 no CPT 15µM*, ELG1 repair inh inconclusive and HT1080-NT tox 6%.
`Cc1cc(C(=O)Nc2c(F)c(F)c(F)c(F)c2F)n(-c2ccccc2)n1` gave IL1B secr inh 18, HT1080 IDH1KD tx 13%, DT40 TDP1 CPT inconclusive, DT40 TDP1 no CPT -5%, ELG1 repair inh -11% and HT1080-NT tox 15%.
For O=C(Nc1ccc(C2=CN(Cc3ccccc3)CCC2=O)cc1)OCc1ccccc1 the results were IL1B secr inh 2, HT1080 IDH1KD tx -3%, DT40 TDP1 CPT -3%, DT40 TDP1 no CPT -10%, ELG1 repair inh 13% and HT1080-NT tox 0%.
`CCCCC(c1nnnn1CC1CCCO1)N1CCN(c2cccc(C)c2C)CC1` (stereo unspecified) gave IL1B secr inh -22, HT1080 IDH1KD tx -16%, DT40 TDP1 CPT inconclusive, DT40 TDP1 no CPT 16µM*, ELG1 repair inh -23% and HT1080-NT tox -16%.
For COc1ccc(CNC(=O)Cn2ccc3cc(S(=O)(=O)N4CCCCC4)ccc32)c(OC)c1 the results were DT40 TDP1 CPT 23µM* and DT40 TDP1 no CPT -81%.
CCC(=O)N(C)C[C@@H]1Oc2ncc(Br)cc2C(=O)N([C@@H](C)CO)C[C@H]1C was read as IL1B secr inh 4, HT1080 IDH1KD tx 11%, DT40 TDP1 CPT 6%, DT40 TDP1 no CPT -18% and HT1080-NT tox inconclusive.
Cc1ccnc2nc(C(=O)OCC(=O)N(Cc3ccccc3)C(C)C)nn12 was read as IL1B secr inh -6, HT1080 IDH1KD tx 4%, DT40 TDP1 CPT 2%, DT40 TDP1 no CPT -18%, ELG1 repair inh 0% and HT1080-NT tox 7%.
`COc1ccc(CN2CCCC(c3nc(-c4ccncc4)ncc3-c3ccccc3)C2)cc1OC` (stereo unspecified) gave DT40 TDP1 CPT -5%[9.04 µM] and DT40 TDP1 no CPT -3%.
Screening Cc1ccc(-c2csc(N3CCC(C(N)=O)(N4CCCCC4)CC3)n2)cc1 returned IL1B secr inh 29, HT1080 IDH1KD tx 7%, DT40 TDP1 CPT inconclusive, DT40 TDP1 no CPT 21µM*, ELG1 repair inh -14% and HT1080-NT tox 6%.
`NC(=O)c1nsc(C(=O)N(c2ccc3c(c2)OCCO3)C(C(=O)NCC2CCCO2)c2ccc(F)cc2)c1N` (stereo unspecified) gave IL1B secr inh -23, HT1080 IDH1KD tx 3%, DT40 TDP1 CPT 15µM*, DT40 TDP1 no CPT 18µM*, ELG1 repair inh inconclusive and HT1080-NT tox 0%.

Screens (PubChem)
